# Laboratory results published in PubChem BioAssay.
# Calls of active or inactive are those of the source.
# Assays:
# [1] = test system: Plasmodium falciparum Sir2 (PF13_0152, Sir2A); assay: pfSir2 binders on small-molecule microarrays, primary screen, biochemical, small-molecule microarray, 635 nm fluorescence (AID 1098); conditions: small-molecule microarray binding, fluorescence 635 nm; higher = more signal;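 also: score merges spot fluorescence intensity with its signal-to-noise ratio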
# [2] = small-molecule microarray binders of probe aDKK1, primary screen, biochemical, biotinylated probe, 635/667 nm fluorescence (AID 1099); conditions: higher = more signal;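 also: score merges 667nm spot fluorescence with signal to noise across triplicate slides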
# [3] = small-molecule microarray binders of probe aCHRDL2, primary screen, biochemical, biotinylated probe, 635/667 nm fluorescence (AID 1100); conditions: higher = more signal
# [4] = splicing luciferase reporter signal modulators, primary screen, spliceosome inhibition project, cell-based, HEK293, splice +/- reporter (AID 1101); conditions: luminescence, 24 h, higher = more signal, called active from +8 up or from −8 down;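 also: HEK293 cells carrying a splicing-competent luciferase reporter gene; test concentration not given here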
# [5] = target: Fibroblast growth factor 10 (Homo sapiens) (UniProt O15520); assay: FGF10 binders on small-molecule microarrays, primary screen, biochemical, small-molecule microarray, 635 nm fluorescence (AID 1102); conditions: FGF10 binding, fluorescence 635 nm, higher = more signal
# [6] = test system: glycogen synthase kinase-3 (GSK3A per assay name; protocol says GSK3B); assay: GSK3 binders on small-molecule microarrays, primary screen, biochemical, small-molecule microarray, 635 nm fluorescence, GSK3A (AID 1103); conditions: small-molecule microarray binding, fluorescence 635 nm; higher = more signal; also: the record names both GSK3A and GSK3B
# [7] = target: Epidermal growth factor receptor (Homo sapiens) (UniProt P00533); assay: EGFR binders on small-molecule microarrays, primary screen, biochemical, small-molecule microarray, 635 nm fluorescence (AID 1104); conditions: EGFR binding, higher = more signal;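 also: score merges 667 nm emission intensity with spot signal to noise over triplicate slides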
# [8] = target: Follistatin-related protein 3 (Homo sapiens) (UniProt O95633); assay: FSTL3 binders on small-molecule microarrays, primary screen, biochemical, small-molecule microarray, 635 nm fluorescence (AID 1105); conditions: FSTL3 binding, higher = more signal;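 also: score merges emission near 667 nm and signal to noise per printed spot across three slides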
# [9] = target: Dickkopf-related protein 1 (Homo sapiens) (UniProt O94907); assay: DKK1 binders on small-molecule microarrays, primary screen, biochemical, small-molecule microarray, 635 nm fluorescence scan (AID 1106); conditions: DKK1 binding, higher = more signal;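 also: score merges emission near 667 nm with signal to noise over three replicate slides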
# [10] = test system: Inhibin beta A chain (activin A); assay: INHBA (activin A) binders on microarrays, primary screen, biochemical, small-molecule microarray, 635 nm fluorescence scan (AID 1107); conditions: small-molecule microarray binding, higher = more signal;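 also: mouse activin A protein probed at 4.33 µg/mL on printed slides; score merges bound-protein fluorescence near 667 nm with spot signal-to-noise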
# [11] = test system: Human papillomavirus type 1a protein E7 (residues 44-93); assay: HPV1a E7 fragment binders on microarrays, primary screen, biochemical, small-molecule microarray, residues 44-93, 635 nm fluorescence (AID 1108); conditions: small-molecule microarray binding, fluorescence 635 nm; higher = more signal;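 also: E7 fragment applied at 1 µg/mL in TBST for 1 h at 4 C; score combines spot fluorescence with its signal to noise ratio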
# [12] = modulators of HCV replicon luciferase signal, primary screen, HCV replication inhibitor project, Huh7 cells, luciferase reporter (AID 1109); conditions: 48 h, higher = more signal;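 also: huh7 hepatoma cells harbouring a luciferase neomycin HCV replicon reporter; luciferase luminescence as measure of HCV replicon replication; test concentration not given here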
# [13] = target: Left-right determination factor 2 (Homo sapiens) (UniProt O00292); assay: LEFTY2 binders on small-molecule microarrays, primary screen, biochemical, small-molecule microarray, 635 nm fluorescence scan (AID 1110); conditions: LEFTY2 binding, higher = more signal
# [14] = target: Calmodulin-1 (Homo sapiens) (UniProt P0DP23); assay: CALM1 binders on microarrays, EGTA buffer, profiling panel, biochemical, small-molecule microarray, Cy5-labelled CALM1 (AID 1111); conditions: Cy5-CALM1 binding fluorescence, higher = more signal;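 also: labelled calmodulin applied in Tris saline Tween buffer holding calcium plus EGTA and DTT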
# [15] = target: Calmodulin-1 (Homo sapiens) (UniProt P0DP23); assay: calcium-bound CALM1 binders on microarrays, profiling panel, artefact control for SMM control-protein annotation, biochemical, small-molecule microarray, Cy5-labelled CALM1, plus calcium (AID 1112); conditions: Cy5-CALM1 binding fluorescence, higher = more signal;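 also: score merges spot fluorescence with signal to noise from triplicate slides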
# [16] = small-molecule microarray binders of probe aWnt5a, primary screen, biochemical, biotinylated probe, 635/667 nm fluorescence (AID 1113); conditions: higher = more signal;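 also: score merges 667 nm fluorescence intensity with signal-to-noise per printed feature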
# [17] = small-molecule microarray binders of probe aShh, primary screen, biochemical, biotinylated probe, 635/667 nm fluorescence (AID 1114); conditions: higher = more signal;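 also: probe is biotin-labelled aShh protein from a stem cell growth factor screen; measures binding of labelled protein to compounds printed on the slide; score merges feature fluorescence at 667 nm with signal-to-noise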
# [18] = small-molecule microarray binders of probe aNog, primary screen, biochemical, biotinylated probe, 635/667 nm fluorescence (AID 1115); conditions: higher = more signal;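 also: probe is biotinylated aNog protein used at 0.15 µg/mL for 1 h at 4 C; z-score combines 667 nm fluorescence of each spot with its signal to noise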
# [19] = target: Torsin-1A-interacting protein 1 (Homo sapiens) (UniProt Q5JTV8); assay: LAP1 binders from COS7 cell lysate, primary screen, small-molecule microarray, 635/667 nm fluorescence (AID 1116); conditions: COS7-hLAP1 lysate binding, 635 nm fluorescence, higher = more signal
# [20] = target: Alpha-bungarotoxin (Bungarus multicinctus) (UniProt P60615); assay: alpha-bungarotoxin binders on microarray, profiling panel, artefact control for SMM control protein annotation, biochemical, small-molecule microarray, Alexa647 label, 635/667 nm fluorescence (AID 1117); conditions: alpha-BTX-A647 binding fluorescence, higher = more signal
# Alpha-bungarotoxin (Bungarus multicinctus), sequence (P60615 whole entry, looked up): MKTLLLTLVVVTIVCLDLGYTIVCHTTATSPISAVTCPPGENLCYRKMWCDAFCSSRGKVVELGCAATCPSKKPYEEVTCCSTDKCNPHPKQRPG
# Follistatin-related protein 3 (Homo sapiens), sequence (O95633 whole entry, looked up): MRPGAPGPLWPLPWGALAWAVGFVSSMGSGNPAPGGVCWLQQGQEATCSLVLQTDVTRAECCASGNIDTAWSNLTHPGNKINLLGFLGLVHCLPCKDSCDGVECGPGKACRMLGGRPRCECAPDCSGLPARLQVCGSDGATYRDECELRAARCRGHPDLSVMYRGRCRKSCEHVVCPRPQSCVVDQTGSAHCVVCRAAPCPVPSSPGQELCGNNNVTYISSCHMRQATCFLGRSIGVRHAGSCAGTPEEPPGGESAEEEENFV
# Dickkopf-related protein 1 (Homo sapiens), sequence (O94907 whole entry, looked up): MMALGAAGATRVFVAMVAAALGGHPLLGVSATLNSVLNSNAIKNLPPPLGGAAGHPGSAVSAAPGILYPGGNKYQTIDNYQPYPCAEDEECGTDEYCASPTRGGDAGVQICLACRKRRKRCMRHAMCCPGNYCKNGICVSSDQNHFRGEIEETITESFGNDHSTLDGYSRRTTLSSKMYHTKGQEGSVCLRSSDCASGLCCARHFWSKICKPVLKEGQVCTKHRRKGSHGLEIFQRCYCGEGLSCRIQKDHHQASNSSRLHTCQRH
# Left-right determination factor 2 (Homo sapiens), sequence (O00292 whole entry, looked up): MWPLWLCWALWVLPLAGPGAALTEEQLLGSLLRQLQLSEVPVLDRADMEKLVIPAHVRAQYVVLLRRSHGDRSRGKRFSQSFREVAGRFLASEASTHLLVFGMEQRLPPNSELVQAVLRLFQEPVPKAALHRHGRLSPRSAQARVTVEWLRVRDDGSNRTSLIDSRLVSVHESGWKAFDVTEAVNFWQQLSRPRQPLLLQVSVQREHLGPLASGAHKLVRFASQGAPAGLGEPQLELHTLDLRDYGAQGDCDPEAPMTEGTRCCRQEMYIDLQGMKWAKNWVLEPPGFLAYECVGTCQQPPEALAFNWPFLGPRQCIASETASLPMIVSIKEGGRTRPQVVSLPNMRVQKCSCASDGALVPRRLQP
# Torsin-1A-interacting protein 1 (Homo sapiens), sequence (Q5JTV8 whole entry, looked up): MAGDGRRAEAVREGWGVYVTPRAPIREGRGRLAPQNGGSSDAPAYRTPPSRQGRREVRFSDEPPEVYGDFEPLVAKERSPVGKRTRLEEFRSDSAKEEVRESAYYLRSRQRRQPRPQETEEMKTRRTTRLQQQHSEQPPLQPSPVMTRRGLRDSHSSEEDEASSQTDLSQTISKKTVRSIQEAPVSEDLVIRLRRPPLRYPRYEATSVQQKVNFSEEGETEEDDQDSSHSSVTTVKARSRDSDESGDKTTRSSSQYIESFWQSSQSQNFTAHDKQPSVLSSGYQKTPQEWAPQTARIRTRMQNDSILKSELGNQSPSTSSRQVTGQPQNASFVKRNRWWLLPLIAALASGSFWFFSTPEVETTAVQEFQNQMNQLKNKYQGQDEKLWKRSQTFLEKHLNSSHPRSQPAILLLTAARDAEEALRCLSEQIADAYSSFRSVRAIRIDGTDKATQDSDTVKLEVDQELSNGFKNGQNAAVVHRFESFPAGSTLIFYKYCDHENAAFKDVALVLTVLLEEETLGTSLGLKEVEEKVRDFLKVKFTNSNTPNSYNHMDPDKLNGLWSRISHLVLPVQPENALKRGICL
# Fibroblast growth factor 10 (Homo sapiens), sequence (O15520 whole entry, looked up): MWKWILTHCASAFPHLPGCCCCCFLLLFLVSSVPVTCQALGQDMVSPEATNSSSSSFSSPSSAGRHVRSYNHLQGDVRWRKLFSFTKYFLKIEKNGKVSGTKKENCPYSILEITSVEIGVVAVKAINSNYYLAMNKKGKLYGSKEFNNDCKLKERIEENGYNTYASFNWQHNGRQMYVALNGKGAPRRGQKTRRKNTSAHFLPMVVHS
# Epidermal growth factor receptor (Homo sapiens), sequence (P00533 whole entry, looked up): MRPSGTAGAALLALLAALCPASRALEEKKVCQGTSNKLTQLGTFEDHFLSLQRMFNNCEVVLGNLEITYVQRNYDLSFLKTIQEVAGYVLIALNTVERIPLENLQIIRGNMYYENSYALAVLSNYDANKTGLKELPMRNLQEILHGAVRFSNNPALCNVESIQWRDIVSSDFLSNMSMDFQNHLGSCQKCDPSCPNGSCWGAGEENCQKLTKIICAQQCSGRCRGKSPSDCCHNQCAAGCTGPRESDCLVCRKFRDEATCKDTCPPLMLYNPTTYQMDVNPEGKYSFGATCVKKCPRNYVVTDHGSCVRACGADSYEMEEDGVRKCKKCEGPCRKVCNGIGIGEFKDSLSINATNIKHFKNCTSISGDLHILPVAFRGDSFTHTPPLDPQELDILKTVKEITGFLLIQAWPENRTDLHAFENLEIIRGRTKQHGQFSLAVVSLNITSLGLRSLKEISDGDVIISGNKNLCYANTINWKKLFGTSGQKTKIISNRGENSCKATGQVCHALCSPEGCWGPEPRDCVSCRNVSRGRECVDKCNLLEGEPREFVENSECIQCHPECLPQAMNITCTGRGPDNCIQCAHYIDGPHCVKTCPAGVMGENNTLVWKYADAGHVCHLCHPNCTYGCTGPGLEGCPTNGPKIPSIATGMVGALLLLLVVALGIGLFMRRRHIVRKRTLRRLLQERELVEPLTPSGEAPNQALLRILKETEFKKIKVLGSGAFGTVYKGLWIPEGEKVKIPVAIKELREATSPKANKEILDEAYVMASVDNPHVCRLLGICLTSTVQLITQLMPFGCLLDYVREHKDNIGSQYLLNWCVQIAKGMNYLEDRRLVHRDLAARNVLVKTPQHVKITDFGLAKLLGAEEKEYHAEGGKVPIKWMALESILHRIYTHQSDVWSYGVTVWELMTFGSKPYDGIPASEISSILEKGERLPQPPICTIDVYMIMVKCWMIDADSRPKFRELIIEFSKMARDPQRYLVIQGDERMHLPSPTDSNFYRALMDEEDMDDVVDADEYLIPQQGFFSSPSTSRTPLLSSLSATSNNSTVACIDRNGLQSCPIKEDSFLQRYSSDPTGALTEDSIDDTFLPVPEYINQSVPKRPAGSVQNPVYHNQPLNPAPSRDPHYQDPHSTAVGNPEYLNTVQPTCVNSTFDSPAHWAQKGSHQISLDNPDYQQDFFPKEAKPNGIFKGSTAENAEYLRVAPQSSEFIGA
Compound,composite z-score [1],composite z-score [2],composite z-score [3],z-score [4],composite z-score [5],composite z-score [6],composite z-score [7],composite z-score [8],composite z-score [9],composite z-score [10],composite z-score [11],z-score [12],composite z-score [13],composite z-score [14],composite z-score [15],composite z-score [16],composite z-score [17],composite z-score [18],composite z-score [19],composite z-score [20]
CCCC=C(CCC)[C@@H](NC(=O)Oc1ccc(F)cc1)c1ccc(C(=O)OC)cc1,0.217,0.346,0.893,-1.86 (inactive),0.441,-0.102,0.267,0.495,-0.284,0.602,1.32,-2.48,0.354,0.977,1.13,0.0307,0.336,0.83,0.303,0.799
COC(=O)[C@@]1(Cc2ccccc2)[C@H]2c3cc(C(=O)N4CCCC4)n(Cc4cccc5ccccc45)c3C[C@H]2CN1C(=O)c1ccccc1,0.473,2.15,1.44,-1.33 (inactive),0.664,-0.348,0.0512,0.272,-0.922,1.07,0.696,-1.55,-0.188,1.51,1.42,0.816,1.96,0.714,0.434,0.645
CCOC(=O)C[C@H]1[C@H](OC(=O)c2cc3ccccc3oc2=O)[C@@H](NC(=O)C2CCCCC2)c2cc(OCCCO)ccc2N1C(=O)c1ccccc1,0.784,-0.23,-0.377,-1.45 (inactive),0.995,0.692,0.593,0.708,0.5,0.707,0.992,-0.947,0.493,-0.105,-0.236,-0.0405,-0.138,-0.266,0.294,-0.0403
C=C(COC)/C(=C/C[C@H](OC(=O)c1ccncc1)c1ccc(OCCO)cc1)c1cnc2ccccc2c1,1.24,0.159,-0.106,-1.02 (inactive),1.36,1.07,1.26,1.55,1.01,1.61,1.46,-1.63,1.07,0.447,-0.669,0.0328,0.171,-0.456,0.78,2.8
CC(C)C[C@@H]1NC(=O)[C@@H]2C[C@H](C(=O)NCCCCCN)[C@H](c3cccc(OCCO)c3)N2C1=O,1.44,-0.0704,0.527,-1.08 (inactive),0.272,0.685,-0.26,0.627,0.387,0.842,0.828,-0.352,0.197,1.36,0.615,-0.0896,-0.153,-0.282,1.36,0.417
CC(=O)N1Cc2ccccc2C[C@@]2(COC(c3ccc(OCCCO)cc3)=N2)C1=O,1.32,1.18,1.31,-1.66 (inactive),0.649,1.32,0.455,1.13,0.438,1.09,0.612,-1.62,0.827,1.79,0.845,0.0587,0.412,0.114,1.7,1.88
CCOC(=O)C[C@H]1[C@H](OC(=O)c2cc3ccccc3oc2=O)[C@@H](NC(=O)Cc2ccc(OC)cc2)c2cc(OCCCO)ccc2N1C(=O)c1ccccc1,0.39,-0.351,-0.355,-0.854 (inactive),0.458,0.0878,0.436,0.23,0.313,0.726,0.856,-0.273,0.427,-0.13,-0.342,-0.139,0.299,1.75,0.559,0.258
COc1ccc(CCN2C(=O)[C@@]3(Cc4ccccc42)c2ccccc2C(=O)N(Cc2ccccc2C(F)(F)F)[C@H]3c2ccc(CO)cc2)cc1,0.516,-0.19,-0.537,-0.856 (inactive),0.167,0.441,0.0283,0.425,0.622,0.717,0.291,-0.961,0.0259,0.238,-0.839,-0.158,0.0796,-0.258,0.0645,0.88
C=C(C)C1C(=C)CN([C@H](CO)c2ccccc2)C1=O (stereo not given in full),1.35,-0.172,0.22,-0.622 (inactive),-0.0267,-0.599,-0.476,-0.0684,-0.153,1.36,0.317,-0.25,-0.065,-0.911,-0.968,-0.0459,-0.154,-0.229,-0.486,-0.605
C=C(COC)/C(=C/C[C@@H](OC(C)=O)c1ccc(OCCO)cc1)c1cc(C(=O)OC)ccc1OC,1.22,0.455,-0.103,0.585 (inactive),1.54,0.794,0.265,1.27,0.43,0.884,1.35,-1.51,0.417,-0.107,-0.878,0.0618,0.23,-0.354,0.864,0.472
CS(=O)(=O)CCOC(=O)C1=CC(CCCO)=CC(c2ccc(CN3CCCC3)cc2)N(Cc2cc3c(cc2Br)OCO3)C=C1C(=O)OCCS(C)(=O)=O (stereo not given),1.52,0.525,0.555,-0.9 (inactive),1.2,1.27,0.422,0.634,0.232,1.29,0.981,-2.33,0.538,1.33,0.484,0.0765,0.171,1.27,2.44,1.62
